# According to PubChem BioAssay (NCATS):
# Results filed as inconclusive are left out. Entries that show only a call come without a potency. Calls of active or inactive are those of the source. Unless noted, the call rests on the fitted dose curve.
# Tests used:
# [1] = molecular target: Androgen receptor (Homo sapiens) (UniProt P10275); assay: qHTS assay for small molecule agonists of androgen receptor signaling (AID 588515; active means well fitted curve in the direction sought with a large enough effect in the signal ratio, with a control signal flat; the % refers to the signal ratio); details: AR-UAS-bla HEK293, beta-lactamase ratio, agonist 16 h; stronger effect = higher value
# Method in brief: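 EC50 and efficacy came from Hill fits of titrations (up to 92 uM) normalized to 30 nM R1881 as 100% and DMSO as 0%. Compound exposure was 16 h at 37 C on AR-UAS-bla HEK293 cells, with a 405/460/530 nm CCF4 fluorescence read.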
# [2] = molecular target: Androgen receptor (Homo sapiens) (UniProt P10275); assay: qHTS assay for small molecule antagonists of androgen receptor signaling (AID 588516; active means well fitted curve in the direction sought with a large enough effect in the signal ratio, with a control signal flat, not every such curve was filed as active; the % refers to the signal ratio)
# Method in brief: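 Compounds tested in titration against 10 nM R1881 in AR-responsive bla reporter HEK 293 cells; CCF4 fluorescence (460/530 nm) after 16 h exposure gave IC50 and efficacy.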
# [3] = molecular target: Bile acid receptor (Homo sapiens) (UniProt Q96RI1); assay: qHTS assay for small molecule antagonists of farnesoid X receptor signaling (AID 588526); further: potency means the concentration at half of the fitted maximal effect
# Method in brief: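 Concentration-response titrations were fitted to the Hill equation for half-maximal inhibition and maximal response, with data normalised to 50 uM chenodeoxycholic acid and DMSO control wells. Cells: FXR-UAS-bla HEK293T, dialyzed FBS.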
# [4] = molecular target: Bile acid receptor (Homo sapiens) (UniProt Q96RI1); assay: qHTS assay for small molecule agonists of farnesoid X receptor signaling (AID 588527); details: HEK293T FXR-UAS-bla, beta-lactamase ratio, 16 h; activation: stronger effect = higher value; further: series mostly up to about 77 µM
# Method in brief: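 FXR-UAS-bla HEK293T, 10% dialyzed FBS; cpds up to 92 uM titration, 16 h 37 C; CCF4 dye 2 h RT; fluorescence. Normalized to chenodeoxycholic acid 100 uM (100%) and DMSO (0%); Hill fit gives EC50, efficacy.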
# [5] = molecular target: Glucocorticoid receptor (Homo sapiens) (UniProt P04150); assay: qHTS assay for small molecule agonists of glucocorticoid receptor signaling (AID 588532; active means well fitted curve in the direction sought with a large enough effect in the signal ratio, with a control signal flat; the % refers to the signal ratio); details: HeLa MMTV-bla, beta-lactamase ratio, agonist, 18 h; activation: stronger effect = higher value, percent of dexamethasone control, DMSO zero
# Method in brief: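 Titration series, up to 92 uM, applied to GRE-bla HeLa cells for 18 h at 37 C. Detection by CCF4 FRET substrate after 2 h at RT.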
# [6] = molecular target: Thyroid hormone receptor beta (Homo sapiens) (UniProt P10828); assay: qHTS assay for small molecule antagonists of thyroid hormone receptor beta signaling (AID 588547; active means well fitted inhibition curve with a large enough effect in the signal ratio, with a control signal flat, not every such curve was filed as active; the % refers to the signal ratio;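 further: cells stimulated with 0.4 nM T3 agonist during compound exposure; series mostly up to about 77 µM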); details: TR-UAS-bla HEK293, beta-lactamase ratio, antagonist mode, 18 h
# Method in brief: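 TR-UAS-bla GripTite HEK293 cells in 2% charcoal/dextran FBS medium were preincubated 4 h at 37 C, given compound (0.59 nM to 92 uM) plus 0.4 nM T3 (final) for 18 h, then CCF4 for 2 h at RT; Hill fit gave IC50.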
# [7] = qHTS assay for small molecule agonists of the antioxidant response element (ARE) signaling pathway (AID 651741; active means well fitted activation curve with a large enough effect in the signal ratio; the % refers to the signal ratio; further: potency means the concentration at half of the fitted maximal effect)
# Method in brief: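 Compounds in DMSO are pinned onto HepG2 ARE-bla cells (2,000/well) that were preincubated 5 h; plates stay 16 h at 37 C, then beta-lactamase activity is detected with LiveBLAzer B/G substrate by fluorescence.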
# [8] = qHTS assay for small molecule antagonists of peroxisome proliferator-activated receptor delta signaling (AID 588535; active means well fitted inhibition curve with a large enough effect in the signal ratio, with a control signal flat, not every such curve was filed as active; the % refers to the signal ratio; further: potency means the concentration at half of the fitted maximal effect;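 on max response: cells co-treated with a PPAR-delta agonist as stimulator during compound exposure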); details: HEK293T PPARd-UAS-bla, beta-lactamase FRET ratio, 18 h; 460 nm channel
# Method in brief: (§1)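 Reporter: UAS-bla under PPAR-delta response element, HEK293T host. Medium: 2% charcoal/dextran FBS. Dosing: titration, 18 hrs, 37 C. Detection: CCF4, 2 hrs RT, 405 ex/460 and 530 em.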
# [9] = molecular target: Peroxisome proliferator-activated receptor delta (Homo sapiens) (UniProt Q03181); assay: as above
# Method in brief: as §1
# [10] = molecular target: Peroxisome proliferator-activated receptor gamma (Homo sapiens) (UniProt P37231); assay: qHTS assay for small molecule antagonists of peroxisome proliferator-activated receptor gamma signaling (AID 588537; active means well fitted inhibition curve with a large enough effect in the signal ratio, with a control signal flat, not every such curve was filed as active; the % refers to the signal ratio;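 further: reporter cells co-stimulated with 50 nM rosiglitazone agonist during compound treatment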)
# Method in brief: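 We seeded GeneBLAzer HEK293 reporter cells at 3000 per well, allowed 6-6.5 h attachment at 37 C, then co-treated with test compound titrations and 50 nM rosiglitazone overnight (16 h). Inhibition was quantified from 460/530 nm emission ratios.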
# [11] = molecular target: Glucocorticoid receptor (Homo sapiens) (UniProt P04150); assay: qHTS assay for small molecule antagonists of glucocorticoid receptor signaling (AID 588533; active means well fitted inhibition curve with a large enough effect in the signal ratio, with a control signal flat, not every such curve was filed as active; the % refers to the signal ratio;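 further: cells stimulated with 2 nM dexamethasone as agonist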)
# Method in brief: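 Antagonist-mode qHTS: compound titrations added to GRE-bla HeLa cells, then dexamethasone 2 nM final; 18 h, 37 C. CCF4 FRET fluorescence normalized to dexamethasone and DMSO; IC50 from Hill fit.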
# [12] = qHTS assay for small molecule activators of the human pregnane X receptor (PXR) signaling pathway (AID 720659; call rule not given here)
# Glucocorticoid receptor (Homo sapiens), sequence (P04150 whole entry, looked up): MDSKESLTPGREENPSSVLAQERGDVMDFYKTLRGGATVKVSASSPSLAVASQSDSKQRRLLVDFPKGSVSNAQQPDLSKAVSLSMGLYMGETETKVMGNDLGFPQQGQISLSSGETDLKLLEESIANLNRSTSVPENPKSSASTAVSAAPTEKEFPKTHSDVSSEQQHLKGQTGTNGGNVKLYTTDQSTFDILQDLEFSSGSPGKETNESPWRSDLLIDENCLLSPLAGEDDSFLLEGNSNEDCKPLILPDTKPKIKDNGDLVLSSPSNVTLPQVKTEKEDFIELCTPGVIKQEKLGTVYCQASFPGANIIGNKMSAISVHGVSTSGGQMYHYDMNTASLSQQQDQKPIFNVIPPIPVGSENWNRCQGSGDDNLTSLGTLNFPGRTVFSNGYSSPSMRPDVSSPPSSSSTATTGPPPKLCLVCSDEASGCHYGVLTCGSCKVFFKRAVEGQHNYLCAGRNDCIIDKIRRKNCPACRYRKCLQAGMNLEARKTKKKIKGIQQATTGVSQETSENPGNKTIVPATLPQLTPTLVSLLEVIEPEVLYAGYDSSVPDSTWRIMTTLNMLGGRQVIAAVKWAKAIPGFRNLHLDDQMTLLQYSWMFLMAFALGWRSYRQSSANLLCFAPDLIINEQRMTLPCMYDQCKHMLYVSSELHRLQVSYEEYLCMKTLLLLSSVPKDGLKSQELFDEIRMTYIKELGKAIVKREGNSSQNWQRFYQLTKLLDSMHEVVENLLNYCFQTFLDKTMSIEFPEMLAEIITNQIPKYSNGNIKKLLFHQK
# Thyroid hormone receptor beta (Homo sapiens), sequence (P10828 whole entry, looked up): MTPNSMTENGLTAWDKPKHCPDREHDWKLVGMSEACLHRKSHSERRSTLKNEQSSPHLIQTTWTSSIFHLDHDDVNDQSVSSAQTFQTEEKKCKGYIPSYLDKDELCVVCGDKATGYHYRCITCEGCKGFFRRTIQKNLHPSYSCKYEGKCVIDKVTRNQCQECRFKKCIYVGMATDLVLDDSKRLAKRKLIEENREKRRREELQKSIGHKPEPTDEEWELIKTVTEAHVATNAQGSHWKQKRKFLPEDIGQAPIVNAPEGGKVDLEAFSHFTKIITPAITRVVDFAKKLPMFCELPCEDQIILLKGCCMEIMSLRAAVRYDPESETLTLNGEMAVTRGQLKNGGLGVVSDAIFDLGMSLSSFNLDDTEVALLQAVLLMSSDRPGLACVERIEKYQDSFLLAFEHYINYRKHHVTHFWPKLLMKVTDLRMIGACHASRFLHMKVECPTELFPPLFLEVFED
# Peroxisome proliferator-activated receptor gamma (Homo sapiens), sequence (P37231 whole entry, looked up): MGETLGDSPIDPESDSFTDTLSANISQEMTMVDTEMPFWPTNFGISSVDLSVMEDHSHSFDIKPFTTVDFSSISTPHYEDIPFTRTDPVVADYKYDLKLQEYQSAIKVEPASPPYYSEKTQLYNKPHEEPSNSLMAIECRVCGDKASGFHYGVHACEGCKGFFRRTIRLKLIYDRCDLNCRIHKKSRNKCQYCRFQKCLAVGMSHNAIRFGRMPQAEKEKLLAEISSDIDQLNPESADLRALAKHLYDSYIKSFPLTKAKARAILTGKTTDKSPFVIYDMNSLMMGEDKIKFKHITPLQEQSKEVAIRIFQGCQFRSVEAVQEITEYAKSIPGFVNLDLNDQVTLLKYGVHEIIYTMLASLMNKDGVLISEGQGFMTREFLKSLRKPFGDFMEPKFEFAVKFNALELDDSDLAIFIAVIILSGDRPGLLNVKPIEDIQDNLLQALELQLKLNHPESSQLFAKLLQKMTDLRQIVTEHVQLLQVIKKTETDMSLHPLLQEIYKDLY
# Androgen receptor (Homo sapiens), sequence (P10275 whole entry, looked up): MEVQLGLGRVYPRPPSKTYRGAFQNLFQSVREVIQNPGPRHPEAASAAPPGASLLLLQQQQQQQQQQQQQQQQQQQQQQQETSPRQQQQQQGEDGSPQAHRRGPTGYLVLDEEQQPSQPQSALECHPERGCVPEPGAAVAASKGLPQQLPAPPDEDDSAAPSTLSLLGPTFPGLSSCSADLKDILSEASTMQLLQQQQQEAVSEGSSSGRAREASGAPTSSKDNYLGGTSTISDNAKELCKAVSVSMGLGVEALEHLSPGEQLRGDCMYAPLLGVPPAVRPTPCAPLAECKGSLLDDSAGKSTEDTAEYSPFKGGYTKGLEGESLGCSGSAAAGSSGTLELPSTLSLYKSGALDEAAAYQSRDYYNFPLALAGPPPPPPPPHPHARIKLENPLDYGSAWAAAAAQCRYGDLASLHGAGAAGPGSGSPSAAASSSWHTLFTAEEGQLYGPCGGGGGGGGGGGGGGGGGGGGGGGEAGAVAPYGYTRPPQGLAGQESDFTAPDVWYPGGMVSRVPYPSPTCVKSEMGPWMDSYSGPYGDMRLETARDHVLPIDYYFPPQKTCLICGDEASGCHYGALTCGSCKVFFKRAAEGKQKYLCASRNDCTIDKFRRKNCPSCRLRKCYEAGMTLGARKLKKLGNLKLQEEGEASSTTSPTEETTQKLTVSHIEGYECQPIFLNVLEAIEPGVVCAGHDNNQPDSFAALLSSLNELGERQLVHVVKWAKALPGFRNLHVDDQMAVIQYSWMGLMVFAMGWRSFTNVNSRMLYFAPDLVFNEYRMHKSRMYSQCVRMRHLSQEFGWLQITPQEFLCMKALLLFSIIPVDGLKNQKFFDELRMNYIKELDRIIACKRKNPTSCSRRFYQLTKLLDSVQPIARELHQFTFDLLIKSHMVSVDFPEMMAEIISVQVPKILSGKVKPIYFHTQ
# Peroxisome proliferator-activated receptor delta (Homo sapiens), sequence (Q03181 whole entry, looked up): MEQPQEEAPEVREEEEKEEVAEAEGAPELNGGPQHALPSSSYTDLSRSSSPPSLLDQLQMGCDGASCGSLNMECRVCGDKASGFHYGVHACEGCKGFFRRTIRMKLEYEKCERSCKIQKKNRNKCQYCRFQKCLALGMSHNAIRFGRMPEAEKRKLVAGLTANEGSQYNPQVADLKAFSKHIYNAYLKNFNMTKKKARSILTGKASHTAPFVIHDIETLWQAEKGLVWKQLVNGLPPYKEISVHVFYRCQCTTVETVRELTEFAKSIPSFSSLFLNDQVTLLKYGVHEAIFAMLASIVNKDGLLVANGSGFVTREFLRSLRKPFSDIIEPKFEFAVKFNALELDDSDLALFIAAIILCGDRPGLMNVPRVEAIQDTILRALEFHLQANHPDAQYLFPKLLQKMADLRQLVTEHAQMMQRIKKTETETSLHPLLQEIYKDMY
# Bile acid receptor (Homo sapiens), sequence (Q96RI1 whole entry, looked up): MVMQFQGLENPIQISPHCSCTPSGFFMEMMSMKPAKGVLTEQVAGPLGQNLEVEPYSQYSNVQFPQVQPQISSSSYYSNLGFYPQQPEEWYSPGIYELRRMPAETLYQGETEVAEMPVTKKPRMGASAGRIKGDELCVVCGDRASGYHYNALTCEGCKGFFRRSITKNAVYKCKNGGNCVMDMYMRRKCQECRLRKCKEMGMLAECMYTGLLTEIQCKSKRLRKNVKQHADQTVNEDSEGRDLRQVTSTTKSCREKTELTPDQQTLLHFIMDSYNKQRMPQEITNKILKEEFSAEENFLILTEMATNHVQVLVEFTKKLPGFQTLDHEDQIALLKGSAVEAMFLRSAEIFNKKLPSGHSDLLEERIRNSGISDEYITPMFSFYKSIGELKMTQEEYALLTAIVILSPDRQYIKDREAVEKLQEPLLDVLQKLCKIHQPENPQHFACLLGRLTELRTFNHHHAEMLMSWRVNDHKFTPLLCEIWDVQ
Structure (SMILES),activation [1],Potency [2],Potency [3],activation [4],activation [5],activity change % (negative = inhibition) [6],Potency [7],max response [8] [%],Potency [9],Potency [10],Potency [11],outcome [12]
CCOP(=O)(NC(C)C)Oc1ccc(S(C)(=O)=O)c(C)c1 (stereo unspecified),6.06% (inactive),inactive,inactive,-2.2% (inactive),2.64% (inactive),9.01% (inactive),inactive,–,–,–,–,–
CC(C)(C)OOC(C)(C)c1ccc(C(C)(C)OOC(C)(C)C)cc1,4.74% (inactive),inactive,inactive,3.45% (inactive),-6.76% (inactive),10.7% (inactive),inactive,6.63,inactive,inactive,–,–
CCOP(=S)(OCC)SCCl,5.88% (inactive),inactive,inactive,–,12.1% (inactive),-1.44% (inactive),inactive,–,–,–,inactive,inactive
CNC(=S)S,–,–,–,–,-6.24% (inactive),–,–,-6.57,inactive,inactive,–,inactive
CNC(=O)Oc1cc(C)c(SC)c(C)c1,1.32% (inactive),–,–,5.14% (inactive),13.5% (inactive),-16.8% (inactive),27.3 µM (active),12.6,inactive,inactive,inactive,–
O=Cc1cccc(Oc2ccccc2)c1,–,–,–,–,–,–,inactive,10.7,inactive,inactive,inactive,inactive
CC1(C)CN=C(NN=C(/C=C/c2ccc(C(F)(F)F)cc2)/C=C/c2ccc(C(F)(F)F)cc2)NC1,–,–,–,–,–,–,–,-117,39.8 µM (active),–,–,inactive
[Ga]#[As],2.63% (inactive),–,inactive,–,4.24% (inactive),–,–,33,inactive,inactive,–,inactive
Clc1ccc(-c2cc(Cl)c(Cl)cc2Cl)cc1Cl,-4.76% (inactive),–,–,–,-2.9% (inactive),-25.9% (inactive),–,–,–,–,inactive,inactive
CCCCC(O)(Cn1cncn1)c1ccc(Cl)cc1Cl (stereo unspecified),-10.4% (inactive),–,inactive,-2.88% (inactive),–,–,–,-34,inactive,–,–,–
O=C(O)C1(O)c2ccccc2-c2ccc(Cl)cc21 (stereo unspecified),-1.34% (inactive),–,–,8.73% (inactive),-12.8% (inactive),-1.32% (inactive),–,–,–,–,inactive,inactive
CC(C)CCCCCCOC(=O)c1ccccc1C(=O)OCCCCCCC(C)C,13.4% (inactive),inactive,inactive,0.284% (inactive),–,–,inactive,-6.95,inactive,–,inactive,inactive
CCNc1nc(Cl)nc(NC(C)(C)C)n1,-15.6% (inactive),inactive,inactive,0.616% (inactive),–,–,inactive,33.2,inactive,inactive,–,–
CC(C)Oc1cc(-n2nc(C(C)(C)C)oc2=O)c(Cl)cc1Cl,-15% (inactive),–,–,–,12% (inactive),–,61.1 µM (active),22.7,inactive,–,inactive,–
C=C1CC[C@H](O)C/C1=C/C=C1\CCC[C@]2(C)[C@@H]([C@H](C)CCCC(C)C)CC[C@@H]12,–,–,–,–,–,–,23.7 µM (active),–,–,–,–,–
CNC(=O)O/N=C/C(C)(C)S(C)(=O)=O,1.32% (inactive),–,–,–,9.32% (inactive),–,–,–,–,–,–,inactive
CC(C)(C)C(O)C(Oc1ccc(-c2ccccc2)cc1)n1cncn1 (stereo unspecified),-4.84% (inactive),–,inactive,2.98% (inactive),–,-13.8% (inactive),–,-42.4,inactive,–,inactive,–
CCC/C(=N\OCC)C1=C(O)CC(CC(C)SCC)CC1=O (stereo unspecified),–,–,–,–,-6.86% (inactive),–,inactive,-49.6,inactive,–,inactive,inactive
O=[N+]([O-])c1ccc(Cl)c([N+](=O)[O-])c1,-0.974% (inactive),–,35.5 µM (active),16.6% (inactive),–,–,–,–,–,inactive,–,–
O=[N+]([O-])Nc1nccn1Cc1ccc(Cl)nc1,20.9% (inactive),inactive,inactive,–,0.289% (inactive),–,–,19.2,inactive,inactive,–,inactive
Cc1[nH]c(=O)n(C(C)(C)C)c(=O)c1Cl,0.796% (inactive),inactive,inactive,0.517% (inactive),–,8.21% (inactive),–,–,–,inactive,–,inactive
COc1ccc(-c2ccccc2)cc1NNC(=O)OC(C)C,-16.7% (inactive),inactive,inactive,1.06% (inactive),-5.42% (inactive),–,–,–,–,inactive,inactive,inactive
Nc1cnn(-c2ccccc2)c(=O)c1Cl,–,–,–,–,–,-13.7% (inactive),–,13.7,inactive,inactive,inactive,inactive
CCOP(=O)(OCC)SCS(=O)(=O)C(C)(C)C,11.8% (inactive),–,inactive,-5.69% (inactive),–,-16.4% (inactive),–,-7.9,inactive,–,–,inactive
